In PubChem BioAssay:
“And” between values parts separate entries of the source, which are not always exact repeats. Identical values can stand only once.

Test: CRL1545 cell growth, single agent and combined, cisplatin and BGB IC20 combos (AID 1671464);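 note: cells exposed to compound for 96 hours before readout; 0% = vehicle DMSO and 100% = high DMSO killing control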
Settings: CRL1545 osteosarcoma cells, measured here: with cisplatin IC20 combination, at 0.5 µM, stronger effect = higher value

Q: With COc1cc([C@@H]2c3cc4c(cc3[C@@H](O[C@@H]3O[C@@H]5CO[C@@H](c6cccs6)O[C@H]5[C@H](O)[C@H]3O)[C@H]3COC(=O)[C@H]23)OCO4)cc(OC)c1O as the molecule, how does the inhibition read?
A: 45.4% and 75.2%

Q: For COc1cc(NS(C)(=O)=O)ccc1Nc1c2ccccc2nc2ccccc12, which inhibition is on record?
A: 23.8% and 20.2%

Q: Which inhibition does the source give for N=c1ccn2c(n1)O[C@H]1[C@H](O)[C@@H](CO)O[C@H]12 here?
A: -29.7%

Same assay, conditions: CRL1545 osteosarcoma cells, single agent, at 0.05 µM, stronger effect = higher value

Q: With COc1cc([C@@H]2c3cc4c(cc3[C@@H](O[C@@H]3O[C@@H]5CO[C@@H](c6cccs6)O[C@H]5[C@H](O)[C@H]3O)[C@H]3COC(=O)[C@H]23)OCO4)cc(OC)c1O as the molecule, how does the inhibition read?
A: 4.76% and 55.4%

Q: Which inhibition does the source give for COc1cc(NS(C)(=O)=O)ccc1Nc1c2ccccc2nc2ccccc12 here?
A: 42.2% and 26.1%

Q: For N=c1ccn2c(n1)O[C@H]1[C@H](O)[C@@H](CO)O[C@H]12, which inhibition is on record?
A: -73.2%

Same assay, conditions: CRL1545 osteosarcoma cells, single agent, at 5 µM, stronger effect = higher value

Q: For COc1cc([C@@H]2c3cc4c(cc3[C@@H](O[C@@H]3O[C@@H]5CO[C@@H](c6cccs6)O[C@H]5[C@H](O)[C@H]3O)[C@H]3COC(=O)[C@H]23)OCO4)cc(OC)c1O, which inhibition is on record?
A: 98% and 98.8%

Q: For COc1cc(NS(C)(=O)=O)ccc1Nc1c2ccccc2nc2ccccc12, which inhibition is on record?
A: 82.1% and 75.5%

Q: Which inhibition does the source give for N=c1ccn2c(n1)O[C@H]1[C@H](O)[C@@H](CO)O[C@H]12 here?
A: 23.2%
